Source: PubChem BioAssay (NCATS)
Inconclusive results are not listed. Entries that show only a call come without a potency. Activity calls are given as the source filed them. Calls follow the shape of the dose curve; as a rule, active = well fitted curve in the direction sought with a large enough effect; inconclusive = small, poorly fitted or top-dose-only effect, or another doubt; inactive = no such curve, though single readings can be large; an effect the other way counts as inactive or inconclusive.

What follows are molecules tested against Aldehyde dehydrogenase, mitochondrial (Homo sapiens) (UniProt P05091) (assay: qHTS for Inhibitors of the Aldehyde Dehydrogenase Family (ALDH2) Primary screen (AID 2061308; also: nearly all actives have a fitted effect of over 55% in size)). Conditions: ALDH2 enzyme inhibition qHTS, 1536-well; series mostly up to 56 µM.
Potency is read from the fitted curve at half-maximal effect.

Question: How did the Potency turn out when `CC(=O)c1c(O)cc2cccc3c2c1CC(C)(O)O3` (stereo not drawn) was run?
Answer: The Potency was “inactive”.

Question: How did the Potency turn out when `COC(=O)C1=CO[C@@H](O[C@@H]2O[C@H](CO[C@@H]3O[C@H](COC(=O)/C=C/c4ccc(O)cc4)[C@@H](O)[C@H](O)[C@H]3O)[C@@H](O)[C@H](O)[C@H]2O)[C@@H]2C(CO)=CC[C@H]12` was run?
Answer: Its Potency is “inactive”.

Question: `CC(C)(Oc1ccc(-c2nc3cc(Cl)ccc3s2)cc1)C(=O)O` was tested. Which Potency did it give?
Answer: The Potency was “inactive”.

Question: Which Potency does the source give for `COc1ccc(S(=O)(=O)Nc2cccnc2Nc2ccc(O)cc2)cc1` here?
Answer: The Potency was “inactive”.

Question: For `CN(CCCNC(=O)c1ccc2nc3c(c(Cl)c2c1)CCCC3)Cc1ccccc1`, which Potency is on record?
Answer: The Potency was “inactive”.

Question: `CC(C)(O)C1OC1C1=CC(=O)C2(C)OC2C1O` (stereo not drawn) was tested. Which Potency did it give?
Answer: The Potency was “inactive”.

Question: `CO/N=C(/C(=O)N[C@@H]1C(=O)N2C(C(=O)O)=C(CSC(=O)c3ccco3)CS[C@H]12)c1csc(N)n1` was tested. Which Potency did it give?
Answer: The Potency was 17.8 µM (active).

Question: With `C=C1CCC2(C(=O)OC3OC(CO)C(O)C(O)C3O)CCC3(C)C(=CCC4C5(C)CCC(OC6OC(CO)C(OC7OC(C)C(O)C(O)C7O)C(OC7OCC(O)C(O)C7O)C6O)C(C)(C)C5CCC43C)C2C1` (stereo not drawn) as the molecule, how does the Potency read?
Answer: Its Potency is “inactive”.

Question: For `COc1ccc(C2COc3cc(O)ccc3C2)c(O)c1` (stereo not drawn), which Potency is on record?
Answer: The Potency was “inactive”.

Question: With `COc1cc(O[C@@H]2O[C@H](CO[C@H]3OC[C@](O)(CO)[C@H]3O)[C@@H](O)[C@H](O)[C@H]2O)cc(OC)c1O` as the molecule, how does the Potency read?
Answer: The Potency was “inactive”.

Question: `OC[C@H]1O[C@@H](Oc2cc(O)cc(-c3cc4ccc(O)cc4o3)c2)[C@H](O)[C@@H](O)[C@@H]1O` was tested. Which Potency did it give?
Answer: Its Potency is “inactive”.

Question: With `Cc1nn(C)c2c1C(c1ccc(C(F)(F)F)cc1)C(C#N)=C(N)O2` (stereo not drawn) as the molecule, how does the Potency read?
Answer: The Potency was “inactive”.

Question: How did the Potency turn out when `CC1=CC2=C(C)C(=O)C(C)(O)C(O)C2CO1` (stereo not drawn) was run?
Answer: Its Potency is “inactive”.

Question: With `CC1(CO)CC(O)[C@]2(C(=O)O)CCC34CC3(C=CC3[C@]5(C)C(CC[C@]34C)C(C)(CO)[C@@H](O)[C@H](O)[C@@H]5O)C2C1` (stereo partly drawn) as the molecule, how does the Potency read?
Answer: The Potency was “inactive”.

Question: Which Potency does the source give for `CCCC/C=C\CCCCCc1cc(=O)c2ccccc2n1C` here?
Answer: Its Potency is 8.91 µM (active).

Question: For `COc1ccc(CC2C(=O)NC(C)C(=O)N(C)C3Cc4ccc(cc4)Oc4cc(ccc4OC4OC(CO)C(O)C(O)C4O)CC(C(=O)NC(C)C(=O)NC(C)C(=O)N2C)N(C)C3=O)cc1` (stereo not drawn), which Potency is on record?
Answer: The Potency was “inactive”.

Question: With `CNCCC(c1cccs1)c1ccc(O)c2ccccc12` (stereo not drawn) as the molecule, how does the Potency read?
Answer: Its Potency is “inactive”.

Question: With `C[C@@H](OC(=O)/C=C/c1ccc(O)cc1)C1=C[C@]2(C=C[C@@H]3C(C(=O)O)=CO[C@@H](O[C@@H]4O[C@H](CO[C@@H]5O[C@H](CO)[C@@H](O)[C@H](O)[C@H]5O)[C@@H](O)[C@H](O)[C@H]4O)[C@@H]32)OC1=O` as the molecule, how does the Potency read?
Answer: The Potency was “inactive”.

Question: With `CC(=O)CC1CCC(C(C)C(=O)OCC(O)CO)O1` (stereo not drawn) as the molecule, how does the Potency read?
Answer: The Potency was “inactive”.

Question: How did the Potency turn out when `COc1ncc(Nc2ncc([C@@H](C)N3CCN(S(C)(=O)=O)CC3)cc2-c2nc(C)nc(N)n2)cc1F` was run?
Answer: Its Potency is “inactive”.

Question: With `COc1ccc([C@@H]2OC[C@H]3[C@@H]2CO[C@@H]3c2ccc(OC3OC(CO)C(O)C(O)C3O)c(OC)c2)cc1OC` (stereo partly drawn) as the molecule, how does the Potency read?
Answer: The Potency was “inactive”.

Question: Which Potency does the source give for `Cc1nnc(-c2ccc3occ(-c4ccc(S(C)=O)cc4)c3c2)o1` (stereo not drawn) here?
Answer: The Potency was “inactive”.

Question: How did the Potency turn out when `COc1ccc(C2COc3cc(O)ccc3C2)c(O)c1OC` (stereo not drawn) was run?
Answer: The Potency was “inactive”.

Question: For `O=C(/C=C/c1ccc(O)c(O)c1)OC[C@H]1O[C@@H](OC2CCCCC2O)[C@H](O)[C@@H](O)[C@@H]1O` (stereo partly drawn), which Potency is on record?
Answer: The Potency was “inactive”.

Question: How did the Potency turn out when `CNC(=S)NS(=O)(=O)c1cc(CCNC(=O)c2cc(Cl)ccc2OC)ccc1OC` was run?
Answer: Its Potency is “inactive”.

Question: How did the Potency turn out when `COc1cc(O)c(C(=O)O)c(CCc2ccccc2)c1` was run?
Answer: Its Potency is “inactive”.

Question: For `Cc1ccc(C(=O)Nc2noc3ccccc23)cc1`, which Potency is on record?
Answer: Its Potency is “inactive”.

Question: How did the Potency turn out when `CN(C)CCCCCCNC(=O)c1cccc(-c2cc(O)c3ncccc3c2)c1` was run?
Answer: The Potency was “inactive”.

Question: For `COc1cc(OC)c(NC(=O)c2ccc(Cc3cc4c(cc3C)C(C)(C)CCC4(C)C)o2)c(OC)c1`, which Potency is on record?
Answer: Its Potency is “inactive”.

Question: `COc1ccc(/C=C/C(=O)N2CCCC2)cc1` was tested. Which Potency did it give?
Answer: The Potency was “inactive”.

What follows are molecules tested against Retinaldehyde dehydrogenase 3 (Homo sapiens) (UniProt P47895) (assay: qHTS for Inhibitors of the Aldehyde Dehydrogenase Family (ALDH1A3) Confirmatory screens (AID 2061311; also: nearly all actives have a fitted effect of over 60% in size)). Conditions: ALDH inhibition qHTS; series mostly up to 46 µM.

Question: Which Potency does the source give for `CC[C@H](NC(=O)c1c(O)c(-c2ccccc2)nc2ccccc12)c1ccccc1` here?
Answer: Its Potency is 3.57 µM (active).

Question: With `COc1cc(C(=O)OC[C@H]2O[C@@H](Oc3ccccc3/C=C/C(=O)O)[C@H](O)[C@@H](O)[C@@H]2O)cc(OC)c1OC` as the molecule, how does the Potency read?
Answer: Its Potency is 9.79 µM (active).

Question: Which Potency does the source give for `C=C1C(=O)O[C@@H]2C3C(=C(C)[C@@H](O)[C@@H](OC(=O)/C(=C/C)COC(C)=O)[C@@H]12)C(=O)[C@H]1O[C@@]31C` (stereo partly drawn) here?
Answer: Its Potency is “inactive”.

Question: For `O=[N+]([O-])c1ccc(-[n+]2nc(-c3ccccc3)nn2-c2ccc(I)cc2)cc1`, which Potency is on record?
Answer: Its Potency is 11.3 µM (active).

Question: How did the Potency turn out when `CC(C)c1cc2c(c(O)c1O)[C@@]13CCCC(C)(C)C1[C@@H](O)[C@@H]2OC3=O` (stereo partly drawn) was run?
Answer: The Potency was 13.9 µM (active).

Question: With `C/C(=C\CC/C(C)=C/CC[C@]1(C)CCc2cc(O)cc(C)c2O1)CC/C=C(\C)C(=O)O` as the molecule, how does the Potency read?
Answer: The Potency was “inactive”.

Question: For `CC(=O)c1c(C)cc2cccc(O)c2c1O[C@@H]1O[C@H](CO)[C@@H](O)[C@H](O)[C@H]1O`, which Potency is on record?
Answer: The Potency was 3.12 µM (active).

Question: Which Potency does the source give for `CC(=O)c1c(O)cc2cccc3c2c1CC(C)(O)O3` (stereo not drawn) here?
Answer: The Potency was 12.7 µM (active).

Question: `CC(C)(Oc1ccc(-c2nc3cc(Cl)ccc3s2)cc1)C(=O)O` was tested. Which Potency did it give?
Answer: The Potency was 12.6 µM (active).

Question: Which Potency does the source give for `COc1ccc(S(=O)(=O)Nc2cccnc2Nc2ccc(O)cc2)cc1` here?
Answer: Its Potency is 10.1 µM (active).

Question: For `CN(CCCNC(=O)c1ccc2nc3c(c(Cl)c2c1)CCCC3)Cc1ccccc1`, which Potency is on record?
Answer: The Potency was 8.96 µM (active).

Question: How did the Potency turn out when `CO/N=C(/C(=O)N[C@@H]1C(=O)N2C(C(=O)O)=C(CSC(=O)c3ccco3)CS[C@H]12)c1csc(N)n1` was run?
Answer: Its Potency is 7.12 µM (active).

Question: For `COc1ccc(C2COc3cc(O)ccc3C2)c(O)c1` (stereo not drawn), which Potency is on record?
Answer: The Potency was 17.9 µM (active).

Question: `COc1cc(O[C@@H]2O[C@H](CO[C@H]3OC[C@](O)(CO)[C@H]3O)[C@@H](O)[C@H](O)[C@H]2O)cc(OC)c1O` was tested. Which Potency did it give?
Answer: The Potency was 4.91 µM (active).

Question: Which Potency does the source give for `OC[C@H]1O[C@@H](Oc2cc(O)cc(-c3cc4ccc(O)cc4o3)c2)[C@H](O)[C@@H](O)[C@@H]1O` here?
Answer: The Potency was 12.3 µM (active).

Question: For `Cc1nn(C)c2c1C(c1ccc(C(F)(F)F)cc1)C(C#N)=C(N)O2` (stereo not drawn), which Potency is on record?
Answer: The Potency was “inactive”.

Question: `CC1=CC2=C(C)C(=O)C(C)(O)C(O)C2CO1` (stereo not drawn) was tested. Which Potency did it give?
Answer: The Potency was 22.5 µM (active).

Question: How did the Potency turn out when `CCCC/C=C\CCCCCc1cc(=O)c2ccccc2n1C` was run?
Answer: Its Potency is “inactive”.

Question: `COc1ccc(CC2C(=O)NC(C)C(=O)N(C)C3Cc4ccc(cc4)Oc4cc(ccc4OC4OC(CO)C(O)C(O)C4O)CC(C(=O)NC(C)C(=O)NC(C)C(=O)N2C)N(C)C3=O)cc1` (stereo not drawn) was tested. Which Potency did it give?
Answer: Its Potency is 4.78 µM (active).

Question: How did the Potency turn out when `CNCCC(c1cccs1)c1ccc(O)c2ccccc12` (stereo not drawn) was run?
Answer: Its Potency is 22.5 µM (active).

Question: For `CC(=O)CC1CCC(C(C)C(=O)OCC(O)CO)O1` (stereo not drawn), which Potency is on record?
Answer: Its Potency is 4.49 µM (active).

Question: `COc1ncc(Nc2ncc([C@@H](C)N3CCN(S(C)(=O)=O)CC3)cc2-c2nc(C)nc(N)n2)cc1F` was tested. Which Potency did it give?
Answer: Its Potency is 10 µM (active).

Question: `Cc1nnc(-c2ccc3occ(-c4ccc(S(C)=O)cc4)c3c2)o1` (stereo not drawn) was tested. Which Potency did it give?
Answer: The Potency was 0.631 µM (active).

Question: For `CNC(=S)NS(=O)(=O)c1cc(CCNC(=O)c2cc(Cl)ccc2OC)ccc1OC`, which Potency is on record?
Answer: The Potency was “inactive”.

Question: Which Potency does the source give for `COc1cc(O)c(C(=O)O)c(CCc2ccccc2)c1` here?
Answer: Its Potency is 12.7 µM (active).

Question: How did the Potency turn out when `Cc1ccc(C(=O)Nc2noc3ccccc23)cc1` was run?
Answer: Its Potency is 1.27 µM (active).

Question: For `CN(C)CCCCCCNC(=O)c1cccc(-c2cc(O)c3ncccc3c2)c1`, which Potency is on record?
Answer: Its Potency is 8.96 µM (active).

Question: For `COc1cc(OC)c(NC(=O)c2ccc(Cc3cc4c(cc3C)C(C)(C)CCC4(C)C)o2)c(OC)c1`, which Potency is on record?
Answer: The Potency was 4 µM (active).
